Assay results taken from PubChem BioAssay (NCATS).
Records with an inconclusive call do not appear. The source made the active and inactive calls. Unless noted, calls come from the whole dose curve; as a rule, active = well fitted curve in the direction sought with a large enough effect; inconclusive = small, poorly fitted or top-dose-only effect, or another doubt; inactive = no such curve, though single readings can be large; an effect the other way counts as inactive or inconclusive.

What was measured:
[1] = target: Protein phosphatase 1D (Homo sapiens) (UniProt O15297); experiment: RapidFire Mass Spectrometry qHTS Assay for Modulators of WT P53-Induced Phosphatase 1 (WIP1) (AID 1347424); conditions: WIP1 dephosphorylation of phosphopeptide, RapidFire MS; series mostly up to 63 µM;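 note: amount of dephosphorylated VEPPL-S-QETFS peptide product formed by WIP1; plate controls were DMSO wells for no effect and GSK830371 inhibitor control at 10 µM for full effect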
Chain of Protein phosphatase 1D (Homo sapiens) (O15297 whole entry, looked up): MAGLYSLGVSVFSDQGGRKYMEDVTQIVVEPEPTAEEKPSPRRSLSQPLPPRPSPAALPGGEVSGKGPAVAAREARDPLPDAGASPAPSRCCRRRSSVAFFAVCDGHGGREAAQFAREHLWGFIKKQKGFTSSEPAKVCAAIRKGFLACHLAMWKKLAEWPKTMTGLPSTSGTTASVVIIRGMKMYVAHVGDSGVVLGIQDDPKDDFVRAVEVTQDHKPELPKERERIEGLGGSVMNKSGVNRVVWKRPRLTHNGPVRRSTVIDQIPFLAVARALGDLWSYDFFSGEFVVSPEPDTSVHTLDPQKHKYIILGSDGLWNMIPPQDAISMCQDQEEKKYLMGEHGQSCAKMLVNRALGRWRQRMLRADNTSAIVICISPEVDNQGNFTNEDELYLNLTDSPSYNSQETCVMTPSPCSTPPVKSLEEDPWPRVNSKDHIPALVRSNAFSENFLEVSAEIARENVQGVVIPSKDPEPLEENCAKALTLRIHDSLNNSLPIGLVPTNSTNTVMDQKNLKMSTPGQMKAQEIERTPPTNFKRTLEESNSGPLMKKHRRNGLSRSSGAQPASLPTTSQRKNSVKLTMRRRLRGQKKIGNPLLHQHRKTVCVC
How it was run: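 WIP1 (10 nM final) was preincubated 1 h at room temperature with compounds in Tris-HCl pH 7.5, 30 mM MgCl2, TCEP, EGTA, BSA; 2 uM VEPPL-pS-QETFS phosphopeptide was added for 5 min, quenched with formic acid, and dephosphorylated product quantified by RapidFire MS.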

[2] = target: Protein phosphatase 1D (Homo sapiens) (UniProt O15297); experiment: Rhodamine-PBP qHTS Assay for Modulators of WT P53-Induced Phosphatase 1 (WIP1) (AID 1347425); conditions: recombinant WIP1, Rhodamine-PBP phosphate fluorescence, real-time; series mostly up to 57.5 µM; note: % of control where 0% means no effect
How it was run: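 Steps: enzyme with Rh-PBP sensor and compounds, room-temperature incubation of 1 hr, baseline read, addition of VEPPL-pS-QETFS (10 uM final), kinetic fluorescence reads at 525/598 nm. Activity equals final minus baseline signal.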

[3] = target: Calcium and integrin-binding protein 1 (Homo sapiens) (UniProt Q99828); experiment: Primary qHTS for Identification of Calcium Integrin Binding Protein 1 (CIB1) Competitor (AID 1508620); conditions: CIB1-GST / FITC-alphaIIb peptide fluorescence polarization; series mostly up to 57.7 µM;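 note: GST tagged CIB1 binding a fluorescein labelled alphaIIb integrin peptide tracer; top concentration of the series differs between compounds; % is set by controls: 0 for no effect and ±100 for the full control effect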
Chain of Calcium and integrin-binding protein 1 (Homo sapiens) (Q99828 whole entry, looked up): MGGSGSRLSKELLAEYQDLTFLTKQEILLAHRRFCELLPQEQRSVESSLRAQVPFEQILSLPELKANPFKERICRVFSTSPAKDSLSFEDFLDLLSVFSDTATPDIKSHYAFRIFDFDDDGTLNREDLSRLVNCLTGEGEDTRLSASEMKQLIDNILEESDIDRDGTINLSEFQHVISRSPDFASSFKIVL
How it was run: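 Fluorescence polarization competition: CIB1-GST (1 uM final) preincubated with compound 15 min at room temperature, then FITC-labeled alphaIIb peptide (100 nM final) added for another 15 min. Polarization read at Ex 480/Em 540.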

[4] = Primary qHTS for small molecule stabilizers of the endoplasmic reticulum resident proteome: Secreted ER Calcium Modulated Protein (SERCaMP) assay (AID 1508630); conditions: SH-SY5Y GLuc-SERCaMP (Gaussia luciferase released on ER calcium loss) secretion, thapsigargin, luminescence; series mostly up to 38.4 µM; note: % is set by controls: 0 for no effect and ±100 for the full control effect
How it was run: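 GLuc-SERCaMP-expressing SH-SY5Y cells, pretreated 16 h with compound, are challenged with thapsigargin to empty ER calcium stores; after 4 h, coelenterazine is added directly to the medium and luminescence is imaged.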

[5] = A High-Content qHTS Against Drug Library for the Identification of Small Molecules that Inhibit DYT1 Early Onset Primary Dystonia-Associated Cell Pathology (AID 1645839; calls by dose curve); conditions: HEK293 Flp-In EGFP-delE TorsinA, punctate imaging, 48 h; series mostly up to 46.1 µM
How it was run: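 Readout: %pathology, the punctate EGFP-TorsinA distribution from imaging, as the primary channel and cell count as the toxicity counterscreen. HEK293 Flp-In cells expressing delE TorsinA were induced with tetracycline and treated with compound for 48 h.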

[6] = target: Cytochrome P450 2D6 (Homo sapiens) (UniProt P10635); experiment: Cytochrome P450 family 2 subfamily D member 6 (CYP2D6) small molecule antagonists: luciferase biochemical (cell-free) qHTS assay (AID 1645840; active = well fitted curve in the direction sought with a large enough effect in the repeat runs; an effect the other way counts as inactive or inconclusive; note: nearly all actives have a fitted effect of over 55% in size; note: potency is the fitted concentration of half-maximal effect); conditions: P450-Glo CYP2D6 enzyme, luciferin luminescence, 1 h; series mostly up to 57.4 µM
Chain of Cytochrome P450 2D6 (Homo sapiens) (P10635 whole entry, looked up): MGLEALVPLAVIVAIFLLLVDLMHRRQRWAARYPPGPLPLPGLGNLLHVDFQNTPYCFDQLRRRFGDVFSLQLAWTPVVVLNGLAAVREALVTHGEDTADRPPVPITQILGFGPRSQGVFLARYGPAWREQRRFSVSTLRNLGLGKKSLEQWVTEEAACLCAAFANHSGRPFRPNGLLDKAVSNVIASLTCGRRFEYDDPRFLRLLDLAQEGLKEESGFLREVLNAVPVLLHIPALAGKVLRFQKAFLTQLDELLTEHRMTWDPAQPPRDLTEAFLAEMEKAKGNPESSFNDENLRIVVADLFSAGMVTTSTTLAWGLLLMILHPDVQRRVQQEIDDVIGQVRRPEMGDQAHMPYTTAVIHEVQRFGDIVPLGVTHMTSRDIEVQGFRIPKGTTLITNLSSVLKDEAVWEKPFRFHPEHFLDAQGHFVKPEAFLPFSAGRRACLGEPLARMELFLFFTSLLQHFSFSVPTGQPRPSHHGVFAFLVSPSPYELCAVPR
How it was run: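 P450-Glo luminescent screen: recombinant CYP2D6 enzyme–proluciferin substrate mix preincubated with compound 10 min at room temperature, then NADPH regeneration added for 1 h at room temperature. Detection reagent added for 20 min; luciferin light read as relative luminescence units.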

[7] = target: Cytochrome P450 2C9 (Homo sapiens) (UniProt P11712); experiment: Cytochrome P450 family 2 subfamily C member 9 (CYP2C9) small molecule antagonists: luciferase biochemical (cell-free) qHTS assay (AID 1645842; active = well fitted curve in the direction sought with a large enough effect in the repeat runs; an effect the other way counts as inactive or inconclusive; note: % is set by controls: 0 for no effect and ±100 for the full control effect; nearly all actives have a fitted effect of over 55% in size); conditions: P450-Glo CYP2C9 enzyme assay, luciferin luminescence; series mostly up to 57.4 µM
Chain of Cytochrome P450 2C9 (Homo sapiens) (P11712 whole entry, looked up): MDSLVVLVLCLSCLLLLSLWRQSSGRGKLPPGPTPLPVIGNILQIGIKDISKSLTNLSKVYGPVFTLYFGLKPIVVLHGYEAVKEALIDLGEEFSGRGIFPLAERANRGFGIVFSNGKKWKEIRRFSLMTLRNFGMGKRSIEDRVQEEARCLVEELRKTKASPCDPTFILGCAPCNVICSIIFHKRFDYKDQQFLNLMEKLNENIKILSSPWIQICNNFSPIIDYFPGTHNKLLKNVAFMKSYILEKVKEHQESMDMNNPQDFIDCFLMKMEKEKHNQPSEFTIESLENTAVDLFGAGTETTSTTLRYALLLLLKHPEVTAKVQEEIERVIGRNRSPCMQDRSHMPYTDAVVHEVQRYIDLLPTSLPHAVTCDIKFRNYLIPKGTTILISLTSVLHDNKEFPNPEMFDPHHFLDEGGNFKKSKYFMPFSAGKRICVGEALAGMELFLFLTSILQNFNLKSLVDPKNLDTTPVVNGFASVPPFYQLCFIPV
How it was run: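 Luminescence, after 20 min with luciferin detection reagent, reflected CYP2C9 turnover during a 1 h NADPH-driven reaction at 37C. Enzyme-substrate mix contained 0.4% bovine serum albumin and was preincubated with compound 10 min at room temperature.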

[8] = Validation qHTS assay for inhibitors of Activation Induced Cytidine Deaminase (AID): UDG Counterscreen signal (AID 1347427); conditions: biochemical UDG counterscreen, fluorescence signal; series mostly up to 115 µM; note: 0% is about no effect
How it was run: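 Counterscreen read of UDG activity (2 U/mL, 4/3x) in the FRET deamination format with AID (1 uM, 4/3x), DJC20/DJC23 substrates (250 nM, 4x), 4 h at room temperature. NaOH stop, fluorescence at 560 ex/665 em.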

[9] = target: Single-stranded DNA cytosine deaminase (Homo sapiens) (UniProt Q9GZX7); experiment: Validation qHTS assay for inhibitors of Activation Induced Cytidine Deaminase (AID): AID signal (AID 1347429); conditions: Recombinant AID, FRET ssDNA deamination with UDG, fluorescence; series mostly up to 115 µM; note: % is set by controls: 0 for no effect and ±100 for the full control effect
Chain of Single-stranded DNA cytosine deaminase (Homo sapiens) (Q9GZX7 whole entry, looked up): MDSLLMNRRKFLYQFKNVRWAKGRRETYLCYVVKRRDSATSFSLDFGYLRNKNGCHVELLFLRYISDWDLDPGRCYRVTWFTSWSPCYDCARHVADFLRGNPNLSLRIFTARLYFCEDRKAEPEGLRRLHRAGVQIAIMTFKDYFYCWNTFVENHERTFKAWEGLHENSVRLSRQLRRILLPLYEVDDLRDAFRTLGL
How it was run: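 FRET deamination assay: 1 uM AID (4/3x stock) with UDG, compound up to 114 uM, then 250 nM DJC20/DJC23 substrate (4x stock) for 4 hr at room temperature. NaOH added, 30 min; fluorescence read 540/590 nm.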

[10] = Primary qHTS for inhibitors of La Crosse Virus (LACV) - induced cell death in SH-SY5Y cells (AID 1508616); conditions: SH-SY5Y LACV cytopathicity rescue, ATP luminescence, 6 d; series mostly up to 4.29 µM;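 note: top concentration of the series differs between compounds; 0% = infected DMSO wells and 100% = uninfected DMSO wells; higher means more rescue of cells from virus-induced death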
How it was run: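 SH-SY5Y cells (6000/well) plated 24 h, then given compounds by pin transfer and LACV at 0.01 MOI for 6 days at 37C. Viability measured by ATPLite luminescence, normalized to infected DMSO and uninfected DMSO.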

[11] = target: Calcium and integrin-binding protein 1 (Homo sapiens) (UniProt Q99828); experiment: Validation qHTS for Identification of Calcium Integrin Binding protein 1 (CIB1) Competitor (AID 1508618); conditions: CIB1-GST / FITC-alphaIIb peptide fluorescence polarization; series mostly up to 114 µM; note: % is set by controls: 0 for no effect and ±100 for the full control effect
How it was run: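 In this qHTS validation, the LOPAC set (up to 114 uM) was tested for blocking CIB1 binding to a fluorescein-tagged alphaIIb peptide, with FP detection at 480/540 nm.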

[12] = target: Papain (Carica papaya) (UniProt P00784); experiment: Primary qHTS assay for inhibitors of the protease papain (AID 1645873); conditions: papain Z-FR-AMC cleavage, AMC fluorescence; series mostly up to 49.8 µM
Chain of Papain (Carica papaya) (P00784 whole entry, looked up): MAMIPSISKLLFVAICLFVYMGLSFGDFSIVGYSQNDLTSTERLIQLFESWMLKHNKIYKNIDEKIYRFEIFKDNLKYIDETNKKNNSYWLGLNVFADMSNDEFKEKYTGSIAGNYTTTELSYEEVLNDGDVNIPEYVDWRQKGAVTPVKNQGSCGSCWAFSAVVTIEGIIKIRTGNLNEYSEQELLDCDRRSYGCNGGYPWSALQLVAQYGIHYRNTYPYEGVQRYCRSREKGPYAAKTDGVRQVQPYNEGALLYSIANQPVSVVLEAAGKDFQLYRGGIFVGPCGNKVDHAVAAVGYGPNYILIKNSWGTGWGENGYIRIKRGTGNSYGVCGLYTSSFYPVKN

[13] = Counterscreen qHTS for small molecule stabilizers of the endoplasmic reticulum resident proteome: GLuc-NoTag assay (AID 1508627); conditions: Gaussia luciferase NoTag secretion counterscreen, luminescence, thapsigargin 100 nM for final 4 h; series mostly up to 76.4 µM;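 note: SH-SY5Y cells given compound then 100 nM thapsigargin to empty ER calcium; 0% = thapsigargin alone and -100% = DMSO vehicle control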
How it was run: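 SH-SY5Y cells stably expressing constitutively secreted GLuc (no SERCaMP tag) were pre-incubated 5 h, treated with compound for 19 h, then 100 nM thapsigargin for 4 h at 37C; medium GLuc read by coelenterazine luminescence.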

[14] = Confirmatory qHTS for small molecule stabilizers of the endoplasmic reticulum resident proteome: Secreted ER Calcium Modulated Protein (SERCaMP) assay (AID 1508628); conditions: SERCaMP secreted luciferase ER calcium/proteostasis reporter; series mostly up to 76.3 µM; note: % is set by controls: 0 for no effect and ±100 for the full control effect; nearly all actives have a fitted effect of over 40% in size
How it was run: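 SH-SY5Y cells stably expressing GLuc-SERCaMP, treated 16 h with compound (primary 1.53, 7.67, 38.3 uM; confirmation 11 concentrations, up to 76.6 uM), then 100 nM thapsigargin for 4 h. Secreted Gaussia luciferase in medium read by coelenterazine luminescence.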

N[C@@H](C(=O)N[C@@H]1C(=O)N2C(C(=O)O)=C(Cl)CS[C@H]12)c1ccccc1
inactive: activity change, negative = inhibition [1] -1.8% [at 12.6 µM] | activity change, negative = inhibition [2] 10.7% [at 11.5 µM] | outcome [3] | Potency [4] | % pathology change, negative = correction [5] 10.3% [at 9.22 µM] | activity change, negative = inhibition [6] 16.7% [at 11.5 µM] | activity change, negative = inhibition [7] 11.4% [at 11.5 µM]

NC(=O)N1c2ccccc2CC(=O)c2ccccc21
inactive: outcome [1] | outcome [3] | Potency [4] | Potency [6] | Potency [7]

CC(=O)[C@H]1CC[C@H]2[C@@H]3CCC4=CC(=O)CC[C@]4(C)[C@H]3CC[C@]12C
inactive: outcome [8] | outcome [9] | Potency [10] | outcome [11] | outcome [3] | Potency [4] | Potency [12]

N[C@@H](Cc1ccc(O)c(O)c1)C(=O)O
inactive: outcome [11] | outcome [3] | Potency [12]

CCN(C)C(=O)Oc1cccc([C@H](C)N(C)C)c1
inactive: outcome [1] | outcome [2] | outcome [3] | Potency [4] | Potency [5]

COc1ccc2cc3[n+](cc2c1OC)CCc1cc2c(cc1-3)OCO2
inactive: outcome [1] | outcome [2] | outcome [3] | Potency [4] | Potency [5] | Potency [7]
active: Potency [6] 1.55 µM

COC(=O)Nc1nc2ccc(C(=O)c3ccccc3)cc2[nH]1
inactive: outcome [1] | outcome [2] | Potency [4] | Potency [6] | Potency [7]

COc1nc(N)nc2c1ncn2[C@@H]1O[C@H](CO)[C@@H](O)[C@@H]1O
inactive: outcome [1] | outcome [2] | Potency [10] | outcome [3] | Potency [5] | Potency [6] | Potency [7]

CNCC[C@H](Oc1cccc2ccccc12)c1cccs1
inactive: outcome [1] | outcome [2] | outcome [3] | outcome [13] | Potency [14] | Potency [4] | Potency [7]

CC1(C)[C@H](C(=O)O)N2C(=O)C[C@H]2S1(=O)=O
inactive: outcome [1] | outcome [2] | Potency [10] | outcome [3] | Potency [5] | Potency [6] | Potency [7]

Clc1ccccc1CN1CCc2sccc2C1
inactive: outcome [1] | outcome [2] | Potency [4] | Potency [5]

Cc1ncc([N+](=O)[O-])n1CCO
inactive: outcome [1] | outcome [2] | outcome [3] | Potency [4] | Potency [5] | Potency [6] | Potency [7]

COc1cccc(N(C)C(=S)Oc2ccc3c(c2)CCCC3)n1
inactive: outcome [1] | outcome [2] | Potency [10] | outcome [3] | Potency [5] | Potency [6] | Potency [7]
